# PubChem BioAssay AID504444 (National Center for Advancing Translational Sciences (NCATS), 2011)
# About 7,500 (2.1%) of roughly 360,000 compounds were called active. About 20% were inconclusive and are not listed. The list comes from a sample in which actives are over-represented; it also holds similar structures and randomly drawn compounds. Values without a mark were called inactive. The call rests on the fitted dose curve; in most records, active means well fitted inhibition curve with a large enough effect; inconclusive means small, poorly fitted or top-dose-only effect, or effect the other way; inactive means flat fitted curve, though single readings scatter.
# Assay: Nrf2 qHTS screen for inhibitors; further: nearly all actives have a fitted effect of over 60% in size
# Details: A549 ARE-Fluc reporter, luciferase luminescence, 18-24 h; series mostly up to 46 µM; activity change, negative = inhibition: at the top concentration
# Method in brief: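 In this cell-based qHTS, ARE-driven firefly luciferase in A549 cells reports Nrf2 activity; the luminescent signal after BugLite lysis is the measured value, with a prior CellTiter-Fluor read for cell health.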
# On the % scale 0 is the no-effect control and ±100 the full control effect; potency means the concentration at half of the fitted maximal effect.
Compound,"activity change, negative = inhibition",Potency
Cc1cc(C)c(-c2csc(NC(=O)CCCc3nc4ccccc4c(=O)[nH]3)n2)c(C)c1,–,9.2 µM (active)
CC[C@@]1(C(=O)OC)N[C@H](CN(C)C(C)=O)[C@@H]2C(=O)N(C)C(=O)[C@@H]21,-0.744%,–
N#Cc1ccc(C(=O)Nc2nc(-c3cccs3)c(C(=O)C(F)(F)F)s2)cc1,–,5.17 µM (active)
Cc1ccccc1CS(=O)(=O)CC1Nc2ccc(C(=O)NCc3ccc(Cl)cc3)cc2NC1=O (centres undefined),21.9%,–
COc1cc(F)c(S(=O)(=O)N2CCCN(S(=O)(=O)c3ccc(N)cc3)CC2)c(F)c1,-10%,–
COc1ccc(-c2nc(=N)sn2-c2ccccc2)cc1,24%,–
COc1ccc(NC(=O)C2CCCN(S(=O)(=O)c3cccc4cccnc34)C2)cc1OC (centres undefined),-26.2%,–
COc1cc2nc(SCc3ccc(F)cc3)n3nc(CCn4c(C)nc5ccccc54)nc3c2cc1OC,5.71%,–
N#CCc1c[nH]c2ccc([N+](=O)[O-])cc12,-9.51%,–
COc1ccc2c(c1)c(=Cc1ccc(N(C)C)cc1)c1cc(-c3ccccc3)[n+](C)n12,–,16.4 µM (active)
COc1ccc(C(CNC(=O)c2cccc(S(=O)(=O)Nc3ccc(Br)cc3)c2)N(C)C)cc1 (centres undefined),12.8%,–
COc1cccc(CNC(=O)CSc2c3c(nc4cc(Cl)ccc24)CCCC3)c1,-28.8%,–
CS(=O)(=O)N(CC(=O)N1CCCC1)Cc1ccccc1,0.0838%,–
O=C(CSc1nc2ccccc2[nH]1)Nc1nc(-c2ccccc2)c(-c2ccccc2)o1,18.4%,–
O=C(CCC(=O)N1CCN(S(=O)(=O)c2ccc(Cl)cc2)CC1)NCc1cccc(C(F)(F)F)c1,–,8.2 µM (active)
Cc1ccc(C(=O)NNC(=O)c2ccncc2)cc1S(=O)(=O)N1CCCCC1,-7.77%,–
CCC1CCCCN1C(=S)NC(=O)c1ccco1 (centres undefined),1.83%,–
Cc1nnc2n1N=C(c1ccccc1)CS2,-13.9%,–
CCCc1nc2c(c(=O)c3ccccc3n2C)c(=O)n1C1CCCCCC1,–,23.1 µM (active)
Cc1ccc2nc(/C(C#N)=C\c3ccc(OC(=O)c4cccs4)cc3)[nH]c2c1,–,4.61 µM (active)
CCOC(=O)c1ccccc1NC(=O)CSc1nc2c(sc(=S)n2CC)c(=O)[nH]1,-13.5%,–
COc1cc2c(cc1OC)C(Cc1cc(OC)c(OC)cc1[N+](=O)[O-])=NCC2,-10.8%,–
Brc1nc2ncnc(NCc3ccco3)c2[nH]1,-18.6%,–
O=S(=O)(Nc1ccc2nc(-c3cccc(Cl)c3)oc2c1)c1ccccc1,-21.7%,–
CSCCC(NS(=O)(=O)c1ccc(C)cc1)C(=O)N(C)CC(=O)Nc1ccccc1Br (centres undefined),-2.63%,–
Cc1cccc(N=C2NC(=O)/C(=C/c3cn(C)c4ccccc34)S2)c1,–,14.6 µM (active)
Cc1ccc(-c2nc3ccccn3c2Nc2c(C)cccc2C)o1,3.18% [at 9.27 µM],–

Compound,"activity change, negative = inhibition",Potency
O=C1CC(c2ccccc2)CC2=C1C(c1ccco1)n1nc(C(F)(F)F)nc1N2 (centres undefined),-5.13%,–
Cc1ccc(Cl)cc1NC(=O)c1ccccn1,25.8%,–
COc1cc(C(=O)OCC(=O)NC23CC4CC(CC(C4)C2)C3)cc(OC)c1OC,-7.69%,–
COc1ccc2c(c1)CCc1c(C(=O)Nc3cc(C)ccc3O)noc1-2,10.4%,–
CC(=O)c1ccc(OCC(O)CN2CCN(S(=O)(=O)c3cccc(Br)c3)CC2)cc1 (centres undefined),-24.4%,–
COc1ccc(C(CNC(=O)c2ccc(S(=O)(=O)Nc3ccccc3C)cc2)N2CCOCC2)cc1 (centres undefined),-17.9%,–
COc1ccc2c(C)c(CCC(=O)NCc3ccc(OC)c(OC)c3)c(=O)oc2c1,12.2%,–
Cc1cc(C(=O)OCC(=O)N2C(C)CCCC2C)c2ccccc2n1 (centres undefined),–,18.4 µM (active)
Cc1cccc(C(=O)OCC(=O)Nc2sc3c(c2C#N)CCC3)c1,1.47%,–
CCCCCc1ccc(-c2ccc(OCC)cc2)nc1,–,0.366 µM (active)
CC(C)NC(=O)C1CCC(Cn2c(=O)c3sccc3n(Cc3ccc(F)cc3)c2=O)CC1 (centres undefined),13.5%,–
COc1ccc(S(=O)(=O)N2C[C@H]3CON(C)[C@H]3C[C@H]2c2cccc(Br)c2)cc1,-18.2%,–
O=C(CNC(=O)c1ccc(Cl)c(C(F)(F)F)c1)OC(C(=O)Nc1cc(C(F)(F)F)ccc1Cl)c1ccccc1 (centres undefined),17%,–
O/N=C(\C[n+]1ccccc1)c1ccc(Br)cc1,–,3.66 µM (active)
CCn1cc(C(=O)NCc2ccc(C)cc2)c(=O)c2cc(S(=O)(=O)N3CCc4ccccc4C3)ccc21,5.14%,–
Cc1ccc(C)c(N2CCN(C(c3ccccc3)c3nnc(-c4ccccc4)o3)CC2)c1 (centres undefined),0.91%,–
O=C(Nc1cc(S(=O)(=O)N2CCCCC2)ccc1Cl)C1COc2ccccc2O1 (centres undefined),-17.2%,–
COc1cccc(OC2=NS(=O)(=O)c3ccccc32)c1,1.62% [at 65.3 µM],–
COC(=O)c1ccccc1NC(=O)c1cnn(-c2ccc(F)cc2)c1-n1cccc1,29.2%,–
CCN(CC)S(=O)(=O)c1cc(C(=O)Nc2cc(S(=O)(=O)N3CCOCC3)ccc2N2CCCC2)ccc1F,2.43%,–
COCc1cc(=O)n2[nH]c(C)c(-c3ccccc3)c2n1,-21.7%,–
O=C(NCC1CCCO1)c1ccc(S(=O)(=O)Nc2ccc(F)cc2)cc1 (centres undefined),-17.6%,–
CC(C)(C)Nc1nc(-c2ccccn2)nc2ccccc12,–,20.6 µM (active)
COc1ccc(Cn2c(C(=O)O)c(CNCc3cccc(OC)c3)c3ccc(C)cc32)cc1,-21.6%,–
COC(=O)Cc1ccc(Oc2ncc(C(F)(F)F)cc2Cl)cc1,-1.72%,–
C[C@@H]1NS(=O)(=O)c2cc(Cl)ccc2O[C@@H]1c1ccccc1,-9.06%,–
CC(=O)O[C@]1(C(C)=O)CC[C@H]2[C@@H]3C=C(C)C4=CC(=O)CC[C@]4(C)[C@H]3CC[C@@]21C,–,0.731 µM (active)
